Screening results deposited in PubChem by National Center for Advancing Translational Sciences (NCATS).
Only some compounds are listed: those with a hit (about 19% of all), similar ones and a draw of the others.
DT40 TDP1 CPT: growth inhibition of DT40 Tdp1-/-;hTDP1 cells with camptothecin (screen for TDP1 inhibitors). Potency, µM (doses to about 46.2 µM), inactives show at the top dose activity change, negative = growth inhibition, hits mostly inhibitors. chicken DT40 Tdp1-/-;hTDP1 cells + 20 nM CPT, ATP luminescence, 48 h. hit rate 12% among 420,000; also: potency is read from the fitted curve at half-maximal effect; nearly all actives have a fitted effect of over 55% in size
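Chicken DT40 Tdp1-/- cells stably complemented with human TDP1 were seeded at 400 cells/well in medium containing 20 nM camptothecin, exposed to pin-transferred compounds, and grown at 37 °C for at least 48 hr. Viability was read as ATP luminescence.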
TDP1 block: blocks human tyrosyl-DNA phosphodiesterase 1 | Q9NUW8 | recombinant TDP1, AlphaScreen DNA substrate cleavage | Potency, µM (titrated, usually from 130 µM), for the others: top-dose activity change, negative = inhibition, actives largely listed as inhibitors | hit rate 0.28% among 350,000; also: potency is read from the fitted curve at half-maximal effect; nearly all actives have a fitted effect of over 40% in size
Target sequence (Q9NUW8 whole entry, looked up): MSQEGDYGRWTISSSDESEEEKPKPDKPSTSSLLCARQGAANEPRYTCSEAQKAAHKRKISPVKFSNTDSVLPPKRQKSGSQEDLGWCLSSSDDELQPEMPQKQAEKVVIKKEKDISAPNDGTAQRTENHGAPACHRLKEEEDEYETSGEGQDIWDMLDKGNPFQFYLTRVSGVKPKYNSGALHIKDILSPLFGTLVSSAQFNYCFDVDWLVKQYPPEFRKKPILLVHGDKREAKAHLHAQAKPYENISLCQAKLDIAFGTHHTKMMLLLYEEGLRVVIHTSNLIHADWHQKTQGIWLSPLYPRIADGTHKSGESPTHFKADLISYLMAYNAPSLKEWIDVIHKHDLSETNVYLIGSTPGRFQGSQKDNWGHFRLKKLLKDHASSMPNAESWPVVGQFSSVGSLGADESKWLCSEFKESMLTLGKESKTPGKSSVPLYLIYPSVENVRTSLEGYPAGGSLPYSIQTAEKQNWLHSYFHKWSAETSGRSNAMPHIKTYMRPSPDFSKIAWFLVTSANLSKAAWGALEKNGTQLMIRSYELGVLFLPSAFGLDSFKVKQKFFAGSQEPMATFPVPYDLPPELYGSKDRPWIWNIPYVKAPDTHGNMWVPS
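Tdp1 1 nM final; 15 min RT w/ cpd; substrate 15 nM, 5 min; beads 10 ug/ml, 10 min; AlphaScreen read. Neg ctrl: no enzyme.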
Giardia kill: Giardia lamblia killing; Giardia lamblia trophozoite viability; activity change, % at 7.66 µM, hits read low; hit rate 0.15% among 340,000; AID 540267; in the data active = activity change below about -80%; inconclusive = between about -30% and that limit;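 also: parasites exposed to compound for two days anaerobically before the ATP read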
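Compounds were tested on trophozoites seeded at 100 cells/well and held 48 hrs at 37 deg C anaerobically. An ATP-based luminescent kit measured the remaining live cells.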
IL-1B inflam inh: inflammasome signaling inhibition, IL-1 beta readout. hit rate 4.7% among 360,000. THP-1 LPS/ATP IL-1B secretion, AlphaLISA, 16 h; active compounds read low. AID 743279. activity change, % at 57.5 µM; in the data active = activity change below about -50%; inconclusive = mostly about -30% to -49%
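Secreted IL-1B measured by AlphaLISA bead assay after 16 h compound exposure of THP-1 cells; compounds (final up to 57.5 uM) added 1 h before LPS (250 ng/mL) and ATP (1.25 mM) stimulation; lower signal means less secretion.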
DT40 TDP1 no CPT: qHTS for Inhibitors of human tyrosyl-DNA phosphodiesterase 1 (TDP1): qHTS in cells in absence of CPT; DT40 Tdp1-/- hTDP1 cells, no CPT, ATP luminescence, 48 h; Potency, µM (top dose mostly 46.2 µM), for inactives: top-dose activity change, negative = growth inhibition, most hits filed as inhibitors; hit rate 15% among 420,000; also: potency is read from the fitted curve at half-maximal effect; nearly all actives have a fitted effect of over 55% in size
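Chicken DT40 Tdp1-/- cells complemented with human TDP1, screened without camptothecin (DMSO vehicle only), 400 cells/well. Compounds pin-transferred, cells incubated at 37 °C for at least 48 hr. Growth read as ATP-dependent luminescence (CellTiter-Glo, 30 min at RT).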
ELG1 DNA repair: ELG1-dependent DNA repair inhibition; AID 504467; HEK293T ELG1-luciferase reporter, luminescence, 16 h; DNA damage induced by 5-fluorouridine; Potency, µM (highest dose often 46.1 µM), without a hit: top-dose activity change, negative = inhibition, actives largely listed as inhibitors; hit rate 2.3% among 330,000; also: potency is read from the fitted curve at half-maximal effect; nearly all actives have a fitted effect of over 55% in size
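In this reporter screen, reduction of luminescence relative to DMSO vehicle indicated activity. Compounds and 5-fluorouridine were added together to 2,000 cells per well, incubated for 16 hr at 37 °C, then developed with ONE-Glo.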
The depositor's hits bear a star; [ ] = dose if it differs, or a comment. Unless noted, calls follow the shape of the dose curve; as a rule, active = well fitted curve in the direction sought with a large enough effect; inconclusive = small, poorly fitted or top-dose-only effect, or another doubt; inactive = no such curve, though single readings can be large; an effect the other way counts as inactive or inconclusive. % is scaled to controls: 0 for no effect and ±100 for the full control effect.

What do the screens show for `Cn1ncc2c(Nc3ccc(Cl)c(Cl)c3)ncnc21`?
DT40 TDP1 CPT: inconclusive; TDP1 block: 0%; Giardia kill: 9; IL-1B inflam inh: 35; DT40 TDP1 no CPT: inconclusive; ELG1 DNA repair: inconclusive

How did COc1ccccc1Cc1nc2ccccc2nc1SCC(=O)Nc1c(C)cccc1C do in these assays?
DT40 TDP1 CPT: -3%; TDP1 block: 5%; DT40 TDP1 no CPT: 2%

Results for Cn1c(/C=C/c2ccccc2[N+](=O)[O-])nc2ccccc2c1=O ?
DT40 TDP1 CPT: inconclusive; TDP1 block: 5µM*; Giardia kill: -4; IL-1B inflam inh: -5; DT40 TDP1 no CPT: inconclusive; ELG1 DNA repair: 17%

What do the screens show for `COc1cccc2cc(-c3csc(CCn4nc(C)cc4C)n3)c(=O)oc12`?
DT40 TDP1 CPT: inconclusive; TDP1 block: 0%; Giardia kill: -9; IL-1B inflam inh: -5; DT40 TDP1 no CPT: 23µM*; ELG1 DNA repair: -10%

Results for Cn1nnnc1Sc1ncnc2scc(-c3ccccc3C(F)(F)F)c12 ?
TDP1 block: 8.9µM*; Giardia kill: 1; ELG1 DNA repair: inconclusive

Results for CC(=O)Nc1ccc(NC(=O)c2ccc(-n3c(C)ccc3C)cc2)cc1 ?
DT40 TDP1 CPT: inconclusive; TDP1 block: -5%; Giardia kill: 2; IL-1B inflam inh: -68*; DT40 TDP1 no CPT: 16µM*; ELG1 DNA repair: 2%

Results for Cc1cc(C(=O)COc2ccccc2C#N)c(C)n1C1CC1 ?
DT40 TDP1 CPT: inconclusive; TDP1 block: 5%; Giardia kill: 12; IL-1B inflam inh: -6; DT40 TDP1 no CPT: inconclusive; ELG1 DNA repair: inconclusive

How did O=C(Cc1ccccc1F)Nc1nc(-c2ccc(F)c(F)c2)cs1 do in these assays?
DT40 TDP1 CPT: 5.2µM*; TDP1 block: 6%; Giardia kill: -3; IL-1B inflam inh: -90*; DT40 TDP1 no CPT: 2.1µM*; ELG1 DNA repair: -4%

What do the screens show for `COc1cccc(CNC(=O)c2ccccc2NC(=O)C2=C(C)OCCS2)c1OC`?
DT40 TDP1 CPT: 18µM*; TDP1 block: 2%; Giardia kill: 21; IL-1B inflam inh: -20; DT40 TDP1 no CPT: 12µM*; ELG1 DNA repair: 12µM*

How did CCN(C(=O)COC(=O)c1ccc2[nH]c(C)c(C)c2c1)c1c(N)n(Cc2ccccc2)c(=O)[nH]c1=O do in these assays?
DT40 TDP1 CPT: 18µM*; Giardia kill: -9; IL-1B inflam inh: 0; DT40 TDP1 no CPT: -30%

How did O=S1(=O)N=C(Oc2cccc(Cl)c2)c2ccccc21 do in these assays?
TDP1 block: 0%

How did O=C(CCSc1ccccc1)N1CCCC1 do in these assays?
DT40 TDP1 CPT: -6%; TDP1 block: 9%; Giardia kill: -6; IL-1B inflam inh: 0; DT40 TDP1 no CPT: -16%; ELG1 DNA repair: inconclusive

Results for CCOC(=O)C1=CCN(S(=O)(=O)c2ccc(C)cc2)C1c1ccc(C(C)C)cc1 (stereo unspecified) ?
DT40 TDP1 CPT: 18µM*; IL-1B inflam inh: 17; DT40 TDP1 no CPT: 18µM*

What do the screens show for `CCS(=O)(=O)c1ccc2oc(Nc3ccc(C(C)C)cc3)nc2c1`?
DT40 TDP1 CPT: 16µM*; TDP1 block: -1%; Giardia kill: 6; IL-1B inflam inh: -7; DT40 TDP1 no CPT: 23µM*; ELG1 DNA repair: 13%

Results for COc1ccc(-c2nc3c4ccccc4ccn3c2Cc2cccc(Cl)c2)cc1OC ?
DT40 TDP1 CPT: inconclusive; IL-1B inflam inh: -10; DT40 TDP1 no CPT: inconclusive

How did O=C(CCCCn1c(=O)c2ccccc2n(CC(=O)Nc2ccc(F)cc2)c1=O)NCc1ccco1 do in these assays?
DT40 TDP1 CPT: 9.2µM*; TDP1 block: 0%; Giardia kill: -1; IL-1B inflam inh: -21; DT40 TDP1 no CPT: inconclusive; ELG1 DNA repair: 21µM*

What do the screens show for `C#CCN(C(=O)c1cc(COc2ccc(C)c(C)c2)on1)C1CCCCC1`?
DT40 TDP1 CPT: inconclusive; TDP1 block: -4%[56.1 µM]; Giardia kill: 2; IL-1B inflam inh: inactive; DT40 TDP1 no CPT: 23µM*; ELG1 DNA repair: -8%

Results for Cc1ccc(C(=O)CNc2ccc(Cl)cc2)cc1 ?
DT40 TDP1 CPT: inconclusive; TDP1 block: 4%; Giardia kill: 25; IL-1B inflam inh: inconclusive; DT40 TDP1 no CPT: -8%; ELG1 DNA repair: inconclusive

What do the screens show for `CCOc1ccc(NC(=O)CN(C)S(=O)(=O)c2ccc3c(c2)c(=O)n(C)c(=O)n3C)cc1`?
DT40 TDP1 CPT: 3%; TDP1 block: -3%; DT40 TDP1 no CPT: -8%

Results for CC1(C)CC(=O)C2=C(C1)N1C(=C(C#N)C2c2ccc(Cl)cc2)N=C(N)c2ccccc21 (stereo unspecified) ?
DT40 TDP1 CPT: inconclusive; TDP1 block: 8%; Giardia kill: -8; IL-1B inflam inh: inconclusive; DT40 TDP1 no CPT: 21µM*; ELG1 DNA repair: -26%

Results for CCCSc1ccc([C@@H]2[C@H]3C(=O)N(C)C(=O)[C@H]3[C@]3(C(=O)OC)CCCN23)cc1OC ?
DT40 TDP1 CPT: -3%; TDP1 block: 0%; Giardia kill: -2; IL-1B inflam inh: -11; DT40 TDP1 no CPT: -15%; ELG1 DNA repair: -2%

How did COc1ccccc1CNC(=O)Nc1cccs1 do in these assays?
DT40 TDP1 CPT: inconclusive; TDP1 block: 7%; Giardia kill: 22; IL-1B inflam inh: 14; DT40 TDP1 no CPT: inconclusive; ELG1 DNA repair: inconclusive

What do the screens show for `Cc1ccc(CN2CCC2(C)C(=O)NC2CCc3ccccc32)cc1` (stereo unspecified)?
DT40 TDP1 CPT: inconclusive; IL-1B inflam inh: 1; DT40 TDP1 no CPT: 23µM*

What do the screens show for `COc1cc2c(C(=O)NCc3ccc4c(c3)OCO4)cn(CC(C)C)c(=O)c2cc1OC`?
DT40 TDP1 CPT: inconclusive; TDP1 block: 1%; Giardia kill: -3; IL-1B inflam inh: 33; DT40 TDP1 no CPT: -13%; ELG1 DNA repair: inconclusive

How did CCC[C@H]1NC(=O)[C@H](C)N(C)C(=O)C(C)(C)C(=O)C(C)NC(=O)[C@H](Cc2ccc(OC)cc2)N(C)C(=O)[C@H](C(C)C)N(C)C(=O)CNC(=O)[C@H](CC(C)C)N(C)C(=O)CNC(=O)[C@H]([C@@H](C)CC)OC(=O)[C@H]1C (stereo partly specified) do in these assays?
DT40 TDP1 CPT: 0.033µM*; TDP1 block: 0%; Giardia kill: inconclusive; IL-1B inflam inh: -29; DT40 TDP1 no CPT: 0.021µM*; ELG1 DNA repair: inconclusive

Results for Cc1cccc(NC(=O)CN2c3ccccc3S(=O)(=O)c3ccccc32)c1C ?
DT40 TDP1 CPT: inconclusive; TDP1 block: 5%; DT40 TDP1 no CPT: inconclusive

How did CCCc1c(C(=O)N/N=C(\C)c2ccc(O)cc2)nnn1-c1nonc1N do in these assays?
DT40 TDP1 CPT: -20%; TDP1 block: 9%; Giardia kill: 0; IL-1B inflam inh: inconclusive; DT40 TDP1 no CPT: 0%; ELG1 DNA repair: 5%
